Sa ugtP lethal – growth inhibition of S. aureus ugtP deletion strain | S. aureus RN4220 ugtP deletion, OD600 growth, 16 h | 0.54% of 330,000 active | AID 1259309 | growth inhibition, % (test concentration not listed); in the data active = growth inhibition above about 68%;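 also: plate controls were untreated wells for no effect and antibiotic for full effect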
PrP 5UTR inh – suppresses PrP 5' UTR mRNA reporter expression; cell-based PrP 5' UTR mRNA reporter, plate reader; inhibition, % (concentration not given with the values); 0.35% of 340,000 active; in the data active = inhibition above about 52%; also: 0 = median of the neutral control wells
PrPC surface inh – cell surface PrPC inhibition, primary TR-FRET screen; TR-FRET read-out; inhibition, % at 13.8 µM; 0.43% of 370,000 active; P04156; AID 720596; in the data active = inhibition above about 24%; also: 0% = median of the test wells and 100% = reference compound wells
PfHsp40 rescue – rescue of PfHsp40-mediated yeast toxicity. S. cerevisiae expressing PfHsp40, growth rescue, ATP luminescence. growth rescue, % at 12.5 µM. 0.68% of 340,000 active; in the data active = growth rescue above about 28%, passing the limit was not always enough;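 also: yeast W303a lacking pdr1 and pdr3 grown in galactose medium; growth measured after three days at 30 °C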
RN4220 kill – kills Staphylococcus aureus RN4220; S. aureus RN4220 growth, OD600, 16 h; inhibition, % (concentration not given with the values); 0.33% of 330,000 active; in the data active = inhibition above about 85%;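 also: plate controls were untreated cells for no effect and reference antibiotic for full effect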
CCHF vOTU inh-1 – blocks the CCHF virus ovarian tumor domain protease; CCHFV vOTU protease, Pep-AMC fluorescence; inhibition, % at 11.5 µM; 0.55% of 370,000 active; also: 0% = vehicle wells with enzyme and 100% = no enzyme wells
CCHF vOTU inh-2 – confirmation of CCHF virus vOTU protease inhibitors; shares compounds with CCHF vOTU inh-1; Recombinant CCHFV vOTU, Pep-AMC fluorescence; AID 686976; 17% of 1,900 active; inhibition, % at 11.5 µM
* marks the source's active call; other numbers are inactive results; . = no result given. Compounds with a hit are over-represented: about 2.1% of the library has one in this group of screens. Rule as the data show it, unless noted: active = inhibition above about 30%; inactive = the rest.

SMILES	Sa ugtP lethal	PrP 5UTR inh	PrPC surface inh	PfHsp40 rescue	RN4220 kill	CCHF vOTU inh-1	CCHF vOTU inh-2
O=C(O)c1cccc2c1C(=O)c1ccc(Cl)cc1S2(=O)=O	.	-18.6	-30.7	0.2	.	-11.2	.
CC(CCC=CC(=O)O)OC1OC(C)C(O)CC1O (stereo not drawn)	-1.9	.	.	.	-1.7	.	.
CCCNC(=O)c1ccc2snnc2c1	0.8	-13.5	2.3	-0.3	1.2	6.7	.
CCOC(=O)c1ccc(NC(=O)C2CCN(S(=O)(=O)c3ccccc3)CC2)cc1	-12.2	-62.2	-3.5	4.7	-1.6	2.9	.
CCN1/C(=C/c2ccc3ccccc3[n+]2CCCS(=O)(=O)[O-])C=Cc2cc(C)ccc21	4.8	5.1	-36.3	-0.9	1.6	-4.4	.
CCOC(=O)C1=C(Cc2ccc(C)cc2)C(=O)c2ccccc2C1=O	.	.	-3.2	.	.	96.0*	-8.7
COc1ccc2c(c1)OC(c1cccc(C(F)(F)F)c1)C(OC(=O)NC1CCCc3ccccc31)C2=O (stereo not drawn)	2.1	.	.	.	6.5	.	.
O=C(COC(=O)c1ccc([N+](=O)[O-])s1)NCc1ccc(F)cc1	16.6	-27.2	-23.5	0.8	22.1	71.3*	77.4*
O=c1cc(-c2ccc(O)c(O)c2)oc2c1ccc1ccccc12	4.8	-0.3	-0.6	2.6	-0.7	33.8*	6.4
CC(=NNC(=O)c1ccccc1)c1ccc2c(c1)OCO2	-0.9	.	.	.	7.1	.	.
Brc1ccc(C=NN2CCN(C3c4ccccc4-c4ccccc43)CC2)s1	-5.9	.	.	.	-6.7	.	.
CC(=O)OCC(=O)Nc1c(C)cccc1C	3.4	30.8	-1.1	1.4	2.5	3.0	.
Oc1cccc(/C=C/c2ccc3cccc(O)c3n2)c1	-5.0	-86.2	-32.4	1.4	1.8	17.1	.
CCCn1c(=O)c(C(=O)NCCc2ccccc2)c(O)c2ccccc21	0.6	-14.9	-1.4	-1.0	2.2	-1.0	.
Cc1ccc(C)c(Sc2ccc(NC(=O)CCl)cc2)c1	-29.8	.	2.9	.	25.0	-0.7	.
Cc1ccc(N(CC(=O)NN=Cc2cccnc2)S(=O)(=O)c2ccccc2)cc1	1.6	.	.	.	3.6	.	.
Cc1nc(N2CCOCC2)nc(N2CCCCC2)c1[N+](=O)[O-]	7.7	-8.4	3.9	-0.9	2.8	43.7*	-9.0
Cc1ccc([N+](=O)[O-])cc1N(CC(=O)Nc1ccc(S(=O)(=O)Nc2cccc(C(F)(F)F)c2)cc1)S(C)(=O)=O	77.7	-7.0	23.6	0.9	87.8*	29.8*	-9.4
CC(OC(=O)c1cccc(-n2cnnn2)c1)C(=O)Nc1ccc(F)cc1Cl (stereo not drawn)	-4.2	-9.2	0.6	0.4	-3.9	33.0*	-11.6
O=C(Nc1ncc([N+](=O)[O-])s1)C1CCN(S(=O)(=O)c2cnc[nH]2)CC1	2.6	-6.0	-40.5	-1.2	2.4	30.6*	-1.0
CCOC(=O)C1C2COc3cc(OC)ccc3C2N2C(=O)N(c3cccc(C)c3)C(=O)[C@@]12C (stereo partly drawn)	-13.1	.	.	.	8.0	.	.
O=C(O)c1ccc(NC2=C/C(=N/S(=O)(=O)c3cccs3)c3ccccc3C2=O)cc1	.	.	-27.5	.	.	110.1*	104.8*
CCN(CC)c1ccc(C=C2NC(=O)NC2=O)cc1	-5.4	.	.	.	1.0	.	.
COc1cccc(NC2=C(NCCO)C(=O)c3ccccc3C2=O)c1	11.1	-29.9	-18.5	-1.9	26.0	34.6*	-2.3
CCCCCCCCCCCCN1[C@@H](CC(=O)O)c2cc(F)ccc2S1(=O)=O	.	-4.7	-2.2	49.2*	.	31.8*	42.2*
SMILES	Sa ugtP lethal	PrP 5UTR inh	PrPC surface inh	PfHsp40 rescue	RN4220 kill	CCHF vOTU inh-1	CCHF vOTU inh-2
C=CC[C@@H](CC(=O)N[C@@H](CO)Cc1ccccc1)C(=O)N[C@H](COC(=O)[C@@H](CC=C)CC(=O)OC(C)(C)C)Cc1ccccc1	-10.5	-9.2	-0.8	2.6	3.0	39.4*	-6.0
CCc1ccc(S(=O)(=O)/N=C2\C=C(Nc3cccc(C(=O)O)c3)C(=O)c3ccccc32)cc1	.	-18.0	-24.4	-0.8	.	136.9*	114.8*
Oc1ccc(C=Nc2ccccc2-c2nc3ccccc3[nH]2)c(O)c1	15.3	-85.2	9.9	-2.3	9.7	-251.0	.
CC(=NNC(=S)NCc1ccccc1)c1ccc(C(C)(C)C)cc1	-6.0	.	.	.	5.3	.	.
CCOC(=O)C1C2COc3ccccc3C2N2C(=O)N(c3cccc(F)c3)C(=O)[C@]12C (stereo partly drawn)	3.2	.	.	.	6.7	.	.
C=CCC[C@H](Cc1ccc(F)cc1)C(=O)OC[C@@H](Cc1c[nH]c2ccccc12)NC(=O)[C@H](CC=C)CC(=O)N(CCO)Cc1ccccc1	.	-3.0	6.4	-0.3	.	35.0*	6.7
CCOc1cc(C=NNC(=O)CN2CCCCC2)ccc1OCc1cccc(Cl)c1	3.3	.	.	.	-0.1	.	.
CCc1cc(-c2cnnn2Cc2ccccc2)ccc1-c1cn(CC(C)C)nn1	.	.	3.4	.	.	29.6*	-9.8
Cc1[nH]n(-c2ccccc2)c(=O)c1C(c1ccc(C(=O)O)cc1)c1c(C)[nH]n(-c2ccccc2)c1=O	-6.1	-18.9	-8.2	-1.0	-1.2	71.2*	-11.3
COc1ccc(Br)c(C=NNC(=O)COc2ccc(-c3ccccc3)cc2)c1	-8.1	.	.	.	-9.8	.	.
Cc1cccc2c1[nH]c1nc(N/N=C\c3ccco3)nnc12	.	.	-16.2	.	.	37.5*	1.0
CCOC(=O)c1oc2c(c1C)/C(=N/O)CCC2	.	-34.3	0.0	-0.5	.	32.7*	-7.1
CSCC[C@H](NC(=O)[C@@H]1Cc2ccccc2CN1)C(=O)NCC1CCC(C(=O)O)CC1 (stereo partly drawn)	6.2	.	.	.	0.8	.	.
Cc1nnc(N/N=C/c2ccco2)n1N	.	-7.3	-12.7	-1.1	.	88.6*	-16.3
CCC(=O)Nc1cccc(C2=NOC3(C2)CC(C(N)=O)N(C(=O)CC(c2ccccc2)c2ccccc2)C3)c1 (stereo not drawn)	-1.7	.	.	.	2.2	.	.
Cc1ccc(-c2n[nH]c(=S)n2N=Cc2cccs2)cc1	-2.4	.	.	.	4.5	.	.
O=[N+]([O-])c1c(NCCCO)cc(SCc2ccco2)c2nonc12	-0.7	-24.2	-29.7	0.4	13.3	47.9*	1.4
CCOC(=O)N(C)c1c(CC)nc2c(OCCC3CCCCC3)cccn12	.	.	24.2	.	.	30.4*	5.6
Cc1ccc(S(=O)(=O)/N=C2\C=C(NS(=O)(=O)c3ccccc3)C(=O)c3ccccc32)cc1	.	1.0	-1.9	-2.0	.	51.3*	29.1
CC=CC(=O)Nc1cccc(C2=NOC3(C2)CC(C(N)=O)N(C(=O)C=CC)C3)c1 (stereo not drawn)	-1.9	.	.	.	5.8	.	.
COc1ccc(-n2c(C)cc(/C=N/Nc3nnc(C)n3N)c2C)cc1	.	-9.4	-10.0	-1.9	.	91.1*	-8.0
